The values below come from article PMC7862700, “An all-to-all approach to the identification of sequence-specific readers for epigenetic DNA modifications on cytosine”.

Experiment in all cases: DAPPL (digital affinity profiling via proximity ligation, sequencing); 10 mM Tris-HCl pH 7.5, 50 mM NaCl, 1 mM DTT, 4% glycerol, room temperature, 30 min; GST-TFs on glutathione beads, 16-mer random dsDNA library, 0.1% formaldehyde crosslink after washing; high values mean tight binding
Holding throughout (details): protein: recombinant; tags: N-terminal GST; dsDNA, one strand shown

Experiment [1] deals with T1, ERF (Homo sapiens, UniProt P50548 1-548).
T1 sequence: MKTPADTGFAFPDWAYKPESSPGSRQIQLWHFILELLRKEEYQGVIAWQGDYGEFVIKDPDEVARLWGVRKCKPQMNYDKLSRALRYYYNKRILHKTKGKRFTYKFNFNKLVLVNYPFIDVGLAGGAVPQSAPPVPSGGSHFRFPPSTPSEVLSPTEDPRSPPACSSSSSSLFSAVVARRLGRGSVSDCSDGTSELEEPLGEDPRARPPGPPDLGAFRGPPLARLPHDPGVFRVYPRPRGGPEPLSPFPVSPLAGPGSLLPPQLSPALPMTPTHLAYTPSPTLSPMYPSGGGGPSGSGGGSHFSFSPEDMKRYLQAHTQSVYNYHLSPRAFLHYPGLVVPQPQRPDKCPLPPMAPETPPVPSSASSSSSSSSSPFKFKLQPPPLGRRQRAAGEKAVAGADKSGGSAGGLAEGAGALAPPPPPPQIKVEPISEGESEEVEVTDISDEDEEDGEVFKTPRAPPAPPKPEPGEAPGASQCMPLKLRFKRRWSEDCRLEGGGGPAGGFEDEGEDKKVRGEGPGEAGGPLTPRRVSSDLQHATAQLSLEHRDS
The gist of the method:
(§1)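 A tag-only sample was pooled with DNA-barcoded human transcription factors that had been expressed in yeast as GST fusions and captured on glutathione beads. The pools were incubated for 30 min at room temperature with 200 nmole of a random double-stranded 16-mer DNA library in Tris/NaCl/DTT/glycerol buffer, then washed, crosslinked with 0.1% formaldehyde, proximity-ligated (BsaI/T4 ligase, 1 h, 37 °C), PCR-amplified and sequenced on an Illumina NextSeq500. Binding signal is each hexamer's read frequency for a factor divided by its frequency for the tag-only sample.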

For experiment [2], the target named is T2, ETV3L (Homo sapiens, UniProt Q6ZN32 1-361).
T2 sequence: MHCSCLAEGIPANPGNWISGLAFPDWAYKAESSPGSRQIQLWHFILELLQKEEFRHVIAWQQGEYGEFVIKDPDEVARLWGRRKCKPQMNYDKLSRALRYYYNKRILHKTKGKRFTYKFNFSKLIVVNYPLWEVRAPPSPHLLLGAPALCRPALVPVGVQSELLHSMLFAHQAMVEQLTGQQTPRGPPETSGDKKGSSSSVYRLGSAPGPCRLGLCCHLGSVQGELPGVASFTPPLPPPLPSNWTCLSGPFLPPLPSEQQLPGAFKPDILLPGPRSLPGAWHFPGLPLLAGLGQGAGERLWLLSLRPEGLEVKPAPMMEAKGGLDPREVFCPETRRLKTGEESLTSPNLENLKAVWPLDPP
The gist of the method: as §1

The target in experiment [3] is T3, ETS2 (Homo sapiens, UniProt P15036 1-469).
T3 sequence: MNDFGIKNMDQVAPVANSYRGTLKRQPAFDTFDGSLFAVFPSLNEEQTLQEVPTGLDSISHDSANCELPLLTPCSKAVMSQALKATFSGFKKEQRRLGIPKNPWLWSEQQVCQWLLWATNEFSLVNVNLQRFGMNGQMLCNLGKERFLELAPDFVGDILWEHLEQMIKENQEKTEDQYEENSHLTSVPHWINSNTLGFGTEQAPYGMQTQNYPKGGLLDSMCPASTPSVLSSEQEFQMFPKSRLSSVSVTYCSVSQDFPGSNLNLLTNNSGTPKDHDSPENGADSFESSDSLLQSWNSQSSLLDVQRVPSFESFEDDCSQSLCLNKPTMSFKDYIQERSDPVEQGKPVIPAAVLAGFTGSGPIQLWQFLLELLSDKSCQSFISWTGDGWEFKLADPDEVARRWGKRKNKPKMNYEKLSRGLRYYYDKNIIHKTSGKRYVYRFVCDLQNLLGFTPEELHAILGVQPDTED
Put shortly: as §1

Experiment [4] has as its target T4, SPDEF (Homo sapiens, UniProt O95238 1-335).
T4 sequence: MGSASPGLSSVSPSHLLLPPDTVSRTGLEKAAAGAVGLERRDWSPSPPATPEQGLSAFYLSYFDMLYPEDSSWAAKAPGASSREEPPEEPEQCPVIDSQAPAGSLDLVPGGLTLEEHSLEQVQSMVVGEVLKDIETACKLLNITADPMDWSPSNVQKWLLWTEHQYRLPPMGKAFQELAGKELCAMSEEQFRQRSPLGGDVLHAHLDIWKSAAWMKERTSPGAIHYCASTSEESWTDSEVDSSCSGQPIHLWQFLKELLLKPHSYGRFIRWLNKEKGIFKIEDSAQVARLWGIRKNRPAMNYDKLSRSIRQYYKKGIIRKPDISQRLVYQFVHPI
Put shortly:
as §1

The target of experiment [5] is T5, ETV7 (Homo sapiens, UniProt Q9Y603 1-341).
T5 sequence: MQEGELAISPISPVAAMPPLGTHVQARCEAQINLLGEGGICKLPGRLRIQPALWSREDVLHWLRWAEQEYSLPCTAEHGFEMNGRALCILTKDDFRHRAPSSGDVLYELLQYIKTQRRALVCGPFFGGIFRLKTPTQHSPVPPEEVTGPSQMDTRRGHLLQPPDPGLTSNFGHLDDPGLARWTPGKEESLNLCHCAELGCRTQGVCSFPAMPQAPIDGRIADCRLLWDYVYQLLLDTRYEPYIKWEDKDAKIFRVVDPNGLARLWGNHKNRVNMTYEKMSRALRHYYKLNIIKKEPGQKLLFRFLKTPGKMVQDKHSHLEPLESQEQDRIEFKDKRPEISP
The gist of the method: as §1

The target of experiment [6] is T6, ELF5 (Homo sapiens, UniProt Q9UKW6-2 1-255).
T6 sequence: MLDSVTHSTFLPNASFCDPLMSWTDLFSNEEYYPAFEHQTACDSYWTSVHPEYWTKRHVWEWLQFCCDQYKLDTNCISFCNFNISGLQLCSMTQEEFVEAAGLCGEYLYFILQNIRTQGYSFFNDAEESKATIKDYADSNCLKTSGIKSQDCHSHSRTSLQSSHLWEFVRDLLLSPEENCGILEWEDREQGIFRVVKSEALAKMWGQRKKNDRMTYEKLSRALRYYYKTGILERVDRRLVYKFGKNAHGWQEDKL
Put shortly: as §1

The target in experiment [7] is T7, ETV3 (Homo sapiens, UniProt P41162-2 1-143).
T7 sequence: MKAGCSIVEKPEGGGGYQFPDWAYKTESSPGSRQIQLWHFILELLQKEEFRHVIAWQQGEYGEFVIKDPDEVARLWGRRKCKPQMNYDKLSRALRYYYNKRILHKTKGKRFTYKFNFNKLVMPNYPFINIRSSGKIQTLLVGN
The gist of the method: as §1

For experiment [8], the target named is ETV6 (Homo sapiens, UniProt P41212 1-452). The gist of the method: as §1
Chain of ETV6 (P41212 whole entry): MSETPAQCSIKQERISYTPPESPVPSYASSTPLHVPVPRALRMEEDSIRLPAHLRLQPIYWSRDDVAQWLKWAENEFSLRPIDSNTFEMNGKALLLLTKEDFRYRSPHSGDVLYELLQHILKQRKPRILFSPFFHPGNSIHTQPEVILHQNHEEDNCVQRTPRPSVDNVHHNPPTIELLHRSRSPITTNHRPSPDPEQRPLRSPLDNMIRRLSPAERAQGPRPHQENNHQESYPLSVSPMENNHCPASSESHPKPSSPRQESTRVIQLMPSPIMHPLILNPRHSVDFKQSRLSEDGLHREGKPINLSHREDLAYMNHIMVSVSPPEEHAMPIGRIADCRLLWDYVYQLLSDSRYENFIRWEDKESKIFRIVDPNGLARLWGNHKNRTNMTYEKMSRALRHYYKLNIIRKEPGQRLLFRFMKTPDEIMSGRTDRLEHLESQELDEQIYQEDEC

Regarding ATGTGT, the binding signal is 1.15 fold enrichment (6-mer frequency, TF over GST control) in experiment [1]; 1.1 fold enrichment (6-mer frequency, TF over GST control) in experiment [2]; 1.17 fold enrichment (6-mer frequency, TF over GST control) in experiment [3]; 1.23 fold enrichment (6-mer frequency, TF over GST control) in experiment [4]; 1.09 fold enrichment (6-mer frequency, TF over GST control) in experiment [5]; 1.04 fold enrichment (6-mer frequency, TF over GST control) in experiment [6]. Moreover, the binding signal in experiment [7] was 1.01 fold enrichment (6-mer frequency, TF over GST control); in experiment [8], 1.12 fold enrichment (6-mer frequency, TF over GST control).

Turning to CCTCAA, the binding signal in experiment [1] was 1.32 fold enrichment (6-mer frequency, TF over GST control); in experiment [2] it was 1.58 fold enrichment (6-mer frequency, TF over GST control); in experiment [3] it was 1.39 fold enrichment (6-mer frequency, TF over GST control); in experiment [4], 1.38 fold enrichment (6-mer frequency, TF over GST control); in experiment [5] it was 1.27 fold enrichment (6-mer frequency, TF over GST control); in experiment [6], 1.52 fold enrichment (6-mer frequency, TF over GST control). Further, the binding signal in experiment [7] is 1.48 fold enrichment (6-mer frequency, TF over GST control); in experiment [8], 1.42 fold enrichment (6-mer frequency, TF over GST control).

Consider ATGATT, for which the binding signal is 1.18 fold enrichment (6-mer frequency, TF over GST control) in experiment [1]; 1.24 fold enrichment (6-mer frequency, TF over GST control) in experiment [2]; 1.18 fold enrichment (6-mer frequency, TF over GST control) in experiment [3]; 1.15 fold enrichment (6-mer frequency, TF over GST control) in experiment [4]; 1.17 fold enrichment (6-mer frequency, TF over GST control) in experiment [5]; 1.14 fold enrichment (6-mer frequency, TF over GST control) in experiment [6]. Besides, the binding signal in experiment [7] is 1.3 fold enrichment (6-mer frequency, TF over GST control); in experiment [8] it was 1.19 fold enrichment (6-mer frequency, TF over GST control).

Turning to CAACCT, the binding signal in experiment [1] is 1.26 fold enrichment (6-mer frequency, TF over GST control); in experiment [2], 1.13 fold enrichment (6-mer frequency, TF over GST control); in experiment [3], 1.2 fold enrichment (6-mer frequency, TF over GST control); in experiment [4], 1.19 fold enrichment (6-mer frequency, TF over GST control); in experiment [5], 1.09 fold enrichment (6-mer frequency, TF over GST control); in experiment [6], 1.2 fold enrichment (6-mer frequency, TF over GST control). Further, the binding signal in experiment [7] was 1.1 fold enrichment (6-mer frequency, TF over GST control); in experiment [8], 1.18 fold enrichment (6-mer frequency, TF over GST control).

For GTAACT, the binding signal in experiment [1] is 1.22 fold enrichment (6-mer frequency, TF over GST control); in experiment [2] it was 1.28 fold enrichment (6-mer frequency, TF over GST control); in experiment [3] it was 1.25 fold enrichment (6-mer frequency, TF over GST control); in experiment [4], 1.2 fold enrichment (6-mer frequency, TF over GST control); in experiment [5], 1.12 fold enrichment (6-mer frequency, TF over GST control); in experiment [6], 1.24 fold enrichment (6-mer frequency, TF over GST control). Also, the binding signal in experiment [7] was 1.25 fold enrichment (6-mer frequency, TF over GST control); in experiment [8], 1.25 fold enrichment (6-mer frequency, TF over GST control).

Regarding TACTGG, the binding signal in experiment [1] is 1.16 fold enrichment (6-mer frequency, TF over GST control); in experiment [2], 1.11 fold enrichment (6-mer frequency, TF over GST control); in experiment [3], 1.08 fold enrichment (6-mer frequency, TF over GST control); in experiment [4] it was 1.05 fold enrichment (6-mer frequency, TF over GST control); in experiment [5], 1.12 fold enrichment (6-mer frequency, TF over GST control); in experiment [6], 1.04 fold enrichment (6-mer frequency, TF over GST control). For the same sequence, the binding signal in experiment [7] is 1.11 fold enrichment (6-mer frequency, TF over GST control); in experiment [8], 1.15 fold enrichment (6-mer frequency, TF over GST control).
